Compound activity from PubChem.
Hits are enriched below; roughly 19% of the tested compounds scored in any of these assays.
DT40 TDP1 CPT = growth inhibition of DT40 Tdp1-/-;hTDP1 cells with camptothecin (screen for TDP1 inhibitors) | Potency, µM (titrated, usually from 46.2 µM), inactives show top-dose activity change, negative = growth inhibition, usual class: inhibitors | chicken DT40 Tdp1-/-;hTDP1 cells + 20 nM CPT, ATP luminescence, 48 h | hit rate 12% among 420,000 | AID 686979; also: potency is read from the fitted curve at half-maximal effect; nearly all actives have a fitted effect of over 55% in size
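Cell growth measured by CellTiter-Glo luminescence after a minimum 48 h, 37 C compound exposure with 20 nM CPT in Tdp1-knockout DT40 cells stably expressing hTDP1, seeded 400/well; qHTS titration format.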
HT1080NT lethal = kills 2HG-producing HT-1080-NT fibrosarcoma cells; Potency, µM (doses to about 46.1 µM), for the others: top-dose activity, negative = less viability, usual class: cytotoxic; HT-1080-NT fibrosarcoma viability, CellTiter-Glo ATP luminescence, 48 h; hit rate 1.6% among 360,000; AID 686970;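 also: NT is the 2HG producing partner of a matched IDH1 knockdown line; potency is read from the fitted curve at half-maximal effect; 0% = DMSO-treated cells and -100% = media-only wells without cells; nearly all actives have a fitted effect of over 55% in size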
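Compounds were tested in concentration-response format on HT-1080-NT cells for 48 hours at 37 degrees C. Cell viability came from CellTiter-Glo luminescence; curves were classified by r2, response magnitude and activity.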
HT1080 IDH1KD tx = kills HT-1080 cells with IDH1 knockdown | HT-1080 IDH1 knockdown viability, ATP luminescence, 48 h | Potency, µM (doses to about 46.1 µM), without a hit: at the highest dose activity, negative = toxicity, usual class: cytotoxic | hit rate 2% among 360,000;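 also: potency is read from the fitted curve at half-maximal effect; 0% = DMSO wells and -100% = cell-free medium wells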
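Viability of IDH1-knockdown HT-1080 fibrosarcoma cells was assessed by CellTiter-Glo after 48 h at 37 °C with titrated compound; concentration-effect curves were classified by fit quality and response size.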
IL-1B inflam inh = blocks inflammasome-driven IL-1 beta release; AID 743279; THP-1 LPS/ATP IL-1B secretion, AlphaLISA, 16 h; stronger effect = lower value; activity change, % at 57.5 µM; hit rate 4.7% among 360,000; in the data active = activity change below about -50%; inconclusive = mostly about -30% to -49%
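Secreted IL-1B measured by AlphaLISA bead assay after 16 h compound exposure of THP-1 cells; compounds (final up to 57.5 uM) added 1 h before LPS (250 ng/mL) and ATP (1.25 mM) stimulation; lower signal means less secretion.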
TDP1 cell noCPT = qHTS for Inhibitors of human tyrosyl-DNA phosphodiesterase 1 (TDP1): qHTS in cells in absence of CPT; Potency, µM (titrated, usually from 46.2 µM), for inactives: at the highest dose activity change, negative = growth inhibition, most hits filed as inhibitors; hit rate 15% among 420,000; DT40 Tdp1-/- hTDP1 cells, no CPT, ATP luminescence, 48 h; AID 686978, 2013; also: potency is read from the fitted curve at half-maximal effect; nearly all actives have a fitted effect of over 55% in size
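Cells were dispensed at 400 per well, compounds added by pin tool, plates incubated ≥48 hr at 37 °C, then CellTiter-Glo added for 30 min at room temperature before luminescence reading. Line: DT40 Tdp1-/- complemented with hTDP1; camptothecin omitted.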
uPA surface inh = inhibitors of cell surface uPA generation. cell surface uPA generation assay, qHTS. Potency, µM (highest dose often 38.3 µM), for the others: top-dose activity change, negative = inhibition, usual class: inhibitors. hit rate 0.31% among 330,000. AID 540303; active = well fitted inhibition curve with a large enough effect; inconclusive = small, poorly fitted or top-dose-only effect; inactive = no such curve, though single readings can be large or run the other way; tested in mouse RAW 264.7 cells; also: potency is read from the fitted curve at half-maximal effect; nearly all actives have a fitted effect of over 55% in size
* marks the source's active call; other numbers are inactive results; ? = inconclusive; nt = no result given; [ ] = remark or other dose. Unless noted, calls follow the shape of the dose curve; as a rule, active = well fitted curve in the direction sought with a large enough effect; inconclusive = small, poorly fitted or top-dose-only effect, or another doubt; inactive = no such curve, though single readings can be large; an effect the other way counts as inactive or inconclusive. Unless noted, % is scaled to controls: 0 for no effect and ±100 for the full control effect.

SMILES	DT40 TDP1 CPT	HT1080NT lethal	HT1080 IDH1KD tx	IL-1B inflam inh	TDP1 cell noCPT	uPA surface inh
CCCOc1ccc(C(=O)NNC(=S)NC(=O)c2cc(-c3ccc(Cl)cc3)nc3ccccc23)cc1	23µM*	?	?	15	12µM*	1%
CC(C)c1ccc(C(=O)CSc2n[nH]c(-c3ccncc3)n2)cc1	-27%	-13%	-14%	19	?	-13%
Nc1[nH]c(C(=O)c2ccccc2)c(-c2ccncc2)c1C(=O)NCc1ccc(Cl)cc1	7%	1%	9%	2	-8%	nt
CC(=O)N[C@@H]([C@@H](O)[C@H](O)[C@H](O)CO)[C@@H](O)CC(=O)C(=O)O	15%	nt	nt	nt	-1%	nt
Cc1ccccc1-c1cc2nc(NCCN3CCNC3=O)n(C)c(=O)c2s1	?	-20%	-6%	0	?	nt
O=C(NCC(=O)N1CCN(C(c2ccccc2)c2ccccc2)CC1)c1ccc(Br)o1	?	-7%	-4%	-73*	?	-5%
O=C(Nc1nnc(C(F)(F)F)s1)C1COc2ccccc2O1 (stereo not given)	?	?	23µM*	?	?	-6%
NC(CCc1ccccc1)c1csc(Nc2ccc(C(F)(F)F)cn2)n1 (stereo not given)	21µM*	-28%	?	-28	?	nt
CC(=O)c1ccc(NC(=O)CCc2c(C)nc3c(c(C)nn3-c3ccc(C)cc3)c2C)cc1	?	nt	nt	nt	7.3µM*	nt
COc1ccc(-c2cc(NC=O)c3ncc(-c4ccc(OC)c(OC)c4)n3c2)c(OC)c1	0.041µM*	0.0073µM*	0.082µM*	15	0.033µM*	nt
O=C(NC(=S)Nc1ccc2c(c1)OCCO2)c1cccc(Br)c1	15µM*	-5%	-13%	17	?	-3%
c1ccc2sc(SSc3nc4ccccc4s3)nc2c1	12%	nt	nt	nt	-12%	nt
COc1ccc(-n2c(N3CCN(C)CC3)nc3sc4c(c3c2=O)CCCCC4)cc1	23µM*	0%	9%	-13	15µM*	8%
Cc1ccc(Cc2c(-c3ccc(C#N)cc3)nc3ccc(Br)cn23)cc1	21µM*	-14%	-5%	-9	?	nt
Cc1noc(C)c1NC(=O)N(C)C[C@H]1OCCCC[C@@H](C)Oc2ccc(NS(=O)(=O)c3ccccc3)cc2C(=O)N([C@H](C)CO)C[C@@H]1C	-22%	4%	14%	-18	?	nt
O=C(NN1CCCCCC1)c1ccccc1F	-7%	13%	19%	-2	-1%	2%
COc1cccc(S(=O)(=O)Nc2ccc(C(O)(C(F)(F)F)C(F)(F)F)cc2)c1	16µM*	?	?	-3	16µM*	nt
Cn1c(NCCO)nc2c1c(=O)n(Cc1cccc(F)c1)c(=O)n2C	6%	nt	nt	nt	-17%	nt
Cc1ccc(-c2cnc(C3CC3)o2)cc1S(=O)(=O)Nc1cccc(C#N)c1	5.8µM*	nt	nt	nt	5.8µM*	nt
COc1ccc(CNC(=O)c2cnc3sc(N4CCOCC4)nn3c2=O)cc1	-10%	nt	nt	nt	-24%	nt
Cc1c(C)c2c(c(C)c1O)CCC(C)(C(=O)O)O2 (stereo not given)	-19%	-1%	8%	0	-16%	23%
CC(C)(C)/C(O)=C/c1nc2cc(Cl)ccc2oc1=O	?	?	?	-1	?	-14%
CCOc1ccc(-c2nnc(SCC(=O)N3CCNC3=O)o2)cc1	-6%	0%	8%	0	11%	-20%
O=C(c1ccco1)N(CCCN1CCOCC1)c1nc(-c2ccc(F)cc2)cs1	23µM*	?	?	-88*	16µM*	6%
Cc1ccc(Cc2nc3ccccc3[nH]2)cc1	6%	-2%	5%	25	?	0%
SMILES	DT40 TDP1 CPT	HT1080NT lethal	HT1080 IDH1KD tx	IL-1B inflam inh	TDP1 cell noCPT	uPA surface inh
CCC1CCCCN1CC(=O)Nc1cc(C)c2c(=O)oc3ccccc3c2n1 (stereo not given)	18%	nt	nt	nt	-9%	nt
COc1ccc(S(=O)(=O)NCC(c2cccs2)S(=O)(=O)c2ccc(C)cc2)cc1F (stereo not given)	?	nt	nt	nt	16µM*	nt
CCC1CN(C(=O)N2CCC(C(=O)NCCc3ccccc3OC)CC2)c2ccccc2O1 (stereo not given)	?	-5%	13%	-18	13µM*	1%
CCOC(=O)C1CCCN(C(=O)c2cc3c(Cl)nc4ccccc4c3s2)C1 (stereo not given)	?	nt	nt	nt	18µM*	nt
Cc1cc(C)cc(OCC(=O)NCC2(N3CCOCC3)CCCCC2)c1	?	nt	nt	nt	26µM*	nt
Cc1c(C)n(Cc2ccccc2)c2ccc(C(=O)NCCCN3CCOCC3)cc12	?	?	?	-6	?	-7%
COc1ccc(CCNC(=O)CCc2c(C)nc3c(c(C)nn3-c3ccc(C)c(C)c3)c2C)cc1OC	21µM*	nt	nt	nt	16µM*	nt
Cc1ccc2nc(-c3cccc(Cl)c3)c(Cc3ccccc3)n2c1	21µM*	3%	-10%	-5	16µM*	nt
O=C(CN1CCN(Cc2ccc(Cl)cc2)CC1)N/N=C/C=C/c1ccccc1[N+](=O)[O-]	?	0%	-3%	-5	18µM*	-2%
Cc1ccn2cc(C(=O)Nc3cccc(C(=O)NC4CC4)c3)nc2c1	?	-2%	-4%	-11	16µM*	-15%
COc1ccc(C(=O)Nc2cccc(OC(=O)c3ccco3)c2)cc1	6%	-4%	-3%	-4	2%	-3%
COc1ccccc1C(NC(C)=O)c1cc(Cl)c2cccnc2c1O (stereo not given)	1.6µM*	-8%	-10%	112	2.3µM*	-6%
Cc1ccn2c(C(=O)CSc3ccccc3)c(C)nc2c1	8.2µM*	15%	-1%	-8	8.2µM*	10%
CCc1ccc(-c2nn(CC(=O)NCc3ccccc3)c3c2cnc2ccc(F)cc23)cc1	-15%	nt	nt	nt	-27%	nt
COc1cc(C(=O)Nc2cccc(OCc3cc(=O)n4c(C)csc4n3)c2)cc(OC)c1OC	21µM*	nt	nt	nt	15µM*	nt
